Only some compounds are listed: those with a hit (about 2.4% of all), similar ones and a draw of the others.
TGFb inhibitor: qHTS for Inhibitors of TGF-b; hit rate 1.2% among 410,000; AID 588855, 2011; HepG2 CAGA-GFP TGF-b/SMAD3 reporter, GFP fluorescence, 18 h; TGF-beta stimulated, 500 pg/mL final; Potency, µM (highest dose often 46.1 µM), hits mostly inhibitors; also: nearly all actives have a fitted effect of over 65% in size
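Inhibition was scored as loss of TGF-beta-induced (500 pg/mL final, 18 hours, 37 degrees C) GFP in HEPG2 cells carrying a CAGA-GFP reporter, in DMEM with 1% FBS. Well GFP was summed per cell; Activity was normalised to unstimulated and stimulated DMSO wells, then concentration-response fitting.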
Apoferritin bind: qHTS Assay for Identification of Novel General Anesthetics. Ferritin light chain (Equus caballus), P02791. Potency, µM (doses to about 77.5 µM), actives largely listed as inhibitors. hit rate 0.074% among 350,000. apoferritin/1-aminoanthracene competitive binding, fluorescence; also: nearly all actives have a fitted effect of over 20% in size
Target sequence (P02791 2-175 limits assumed): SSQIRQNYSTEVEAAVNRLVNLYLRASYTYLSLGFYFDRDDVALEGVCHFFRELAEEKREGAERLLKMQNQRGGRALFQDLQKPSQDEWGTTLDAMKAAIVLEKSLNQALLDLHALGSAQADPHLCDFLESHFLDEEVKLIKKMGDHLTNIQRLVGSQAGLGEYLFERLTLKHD
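Horse-spleen apoferritin (10 uM) in 50% saturated 1-aminoanthracene in PBS was incubated 10 min at room temperature with compound. Fluorescence (ex 380, em 535 nm) was normalized to free and bound 1-AMA, with concentration-response fitted by a four-parameter Hill equation.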
HepG2 viability: qHTS for Inhibitors of TGF-b: Cytotox Counterscreen; HepG2 CAGA-GFP viability, ATP luminescence, 18 h; Potency, µM (titrated, usually from 46.1 µM), hits mostly cytotoxic; hit rate 0.76% among 410,000; AID 588856, 2011
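CellTiter-Glo luminescence gave cytotoxicity after 18 hours at 37 degrees C. The cells were HepG2 CAGA-GFP in 1% FBS DMEM, stimulated with 500 pg/mL TGF-beta after compound addition. %Activity was normalised to no-cell wells (complete cell-killing) and DMSO (no toxicity), and curves were fitted and classified.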
ATXN viability: Viability Counterscreen for Primary qHTS for Inhibitors of ATXN expression; AID 651635, 2014; S2 cells (HEK-293 line with an ATXN2-luciferase reporter) viability, CellTiter-Fluor protease fluorescence, 24 h; hit rate 0.49% among 400,000; Potency, µM (titrated, usually from 56.7 µM), hits mostly cytotoxic; also: nearly all actives have a fitted effect of over 40% in size
ATXN2 expr inh: Primary qHTS for Inhibitors of ATXN expression | hit rate 0.72% among 360,000 | Potency, µM (doses to about 57 µM), hits mostly inhibitors | HEK-293 ATXN2-luciferase reporter, luminescence, 24 h; also: nearly all actives have a fitted effect of over 55% in size
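ATXN2-luciferase reporter cells (luciferase flanked by upstream and downstream ATXN2 gene portions) were treated 24 h at 37 °C with compounds at up to 57 uM. SteadyGlo luminescence gave expression; GF-AFC fluorescence gave viability.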
Numbers stand for hits. Calls follow the shape of the dose curve; as a rule, active = well fitted curve in the direction sought with a large enough effect; inconclusive = small, poorly fitted or top-dose-only effect, or another doubt; inactive = no such curve, though single readings can be large; an effect the other way counts as inactive or inconclusive.

`C#CCOCCOCCOCCNc1nc(N2CCN(C(=O)CCCCCCCCCCNC(=O)Cn3cc(C[C@@H](C)O)nn3)CC2)nc(N2CCN(C(=O)CCCCCCCCCCNC(=O)[C@H](CCCN=C(N)N)n3cc(C[C@@H](C)CC)nn3)CC2)n1` gave TGFb inhibitor 14.1µM, HepG2 viability inactive, ATXN viability 20µM and ATXN2 expr inh inconclusive.
`Cc1ccccc1CSc1nc2c(sc3ccccc32)c(=O)n1CCCC(=O)NCCCOC(C)C` gave TGFb inhibitor inactive, Apoferritin bind inactive and HepG2 viability inactive.
For O=C(Nc1ccc(Cl)c(S(=O)(=O)N2CCOCC2)c1)c1cn2ccccc2n1 the results were TGFb inhibitor inactive, Apoferritin bind inactive, HepG2 viability inactive, ATXN viability inactive and ATXN2 expr inh inactive.
Screening COc1ccc(S(=O)(=O)N2CCN(C(=O)c3cc(-c4ccc(Br)cc4)n[nH]3)CC2)cc1OC returned TGFb inhibitor inconclusive, Apoferritin bind inactive, HepG2 viability inactive, ATXN viability inactive and ATXN2 expr inh inconclusive.
C=C[C@@H]1c2c(F)cccc2N(S(=O)(=O)c2ccc(C)cc2)[C@H](c2ccc(C(=O)OC)cc2)C1(C#N)C#N was read as TGFb inhibitor inconclusive, HepG2 viability inactive, ATXN viability inactive and ATXN2 expr inh inactive.
O=C(CSc1nnc2c(Cl)cc(C(F)(F)F)cn12)NCc1ccc(F)cc1 was read as TGFb inhibitor inactive, Apoferritin bind inactive, HepG2 viability inactive, ATXN viability inactive and ATXN2 expr inh inactive.
`CN1C(=O)C(C)(C)c2cc(S(=O)(=O)NCc3ccc(C(=O)Nc4ccc(Cl)cc4)cc3)ccc21` gave TGFb inhibitor 4µM, Apoferritin bind inactive and HepG2 viability inactive.
C=C(C)Cn1c(SCC(=O)Nc2ccccc2C)nc2sc3c(c2c1=O)CCCC3 was read as TGFb inhibitor inactive, Apoferritin bind inactive, HepG2 viability inactive, ATXN viability inactive and ATXN2 expr inh inactive.
COc1cc2c(Nc3ccc(Cl)c(Cl)c3F)ncnc2cc1OCC1C[C@@H]2CN(C)C[C@H]2C1 was read as ATXN2 expr inh 31µM.
`Cc1nc2ccccc2nc1N/N=C/c1ccc(O)cc1` gave TGFb inhibitor inactive, Apoferritin bind inactive, HepG2 viability inactive, ATXN viability inactive and ATXN2 expr inh inactive.
For CSc1ccc(C(=O)C2CCCN(C(=O)c3ccsc3)C2)cc1 (stereo not drawn) the results were TGFb inhibitor inactive, Apoferritin bind inconclusive, HepG2 viability inactive and ATXN viability inconclusive.
`CC(NCc1cc(Br)ccc1OCC(=O)NCc1ccccc1)c1ccccc1` (stereo not drawn) gave TGFb inhibitor 13µM, Apoferritin bind inactive, HepG2 viability inactive, ATXN viability inconclusive and ATXN2 expr inh inactive.
O=C(CN1C2=NCCCN2c2ccccc21)c1ccc([N+](=O)[O-])cc1 was read as TGFb inhibitor inconclusive, Apoferritin bind inactive, HepG2 viability 16µM, ATXN viability inactive and ATXN2 expr inh inconclusive.
Screening CCOC(=O)C(=O)c1csc(NC=O)n1 returned ATXN viability inactive and ATXN2 expr inh inactive.
Screening CC(C)C[C@H]1CNC(=S)N1CC1CCCN1C[C@H](Cc1ccc(O)cc1)N1C[C@H](Cc2ccccc2)N(CC2CCCCCC2)C1=S (stereo partly drawn) returned TGFb inhibitor inconclusive, HepG2 viability inactive, ATXN viability inactive and ATXN2 expr inh inactive.
O=C(NCCc1ccccc1)c1ccc2c(c1)OCCCO2 was read as TGFb inhibitor inactive, Apoferritin bind inactive, HepG2 viability inactive, ATXN viability inactive and ATXN2 expr inh 0.71µM.
Screening O=C(CSc1nnc2c3ccccc3c3ccccc3c2n1)Nc1ccccc1F returned TGFb inhibitor inactive, Apoferritin bind inactive, HepG2 viability inactive, ATXN viability 14µM and ATXN2 expr inh inconclusive.
Screening CCOC(=O)C(=CNc1ccc2c(c1)nnn2-c1ccc(Cl)cc1)C(=O)OCC returned TGFb inhibitor inactive, Apoferritin bind inactive, HepG2 viability inactive, ATXN viability inconclusive and ATXN2 expr inh 24µM.
Cc1ccc(-c2cn3c(n2)sc2cc(C(=O)NCCCN4CCCCC4)ccc23)cc1 was read as TGFb inhibitor inactive, Apoferritin bind inconclusive and HepG2 viability 10µM.
Cc1ccccc1CN1CCc2nnc(C(C)NC(=O)c3cc(F)ccc3F)n2CC1 (stereo not drawn) was read as ATXN viability inactive.
`CCN(CC)CCNC(=O)c1sc2nc3n(c(=O)c2c1C)CCCCC3` gave TGFb inhibitor inactive, Apoferritin bind inactive and HepG2 viability inactive.
Oc1ccc(C[C@@H]2CNCCN2CCc2cc(C(F)(F)F)cc(C(F)(F)F)c2)cc1 was read as TGFb inhibitor inconclusive, HepG2 viability inactive, ATXN viability inconclusive and ATXN2 expr inh 20µM.
Screening O=C(c1cnn2c1NC(=C1CC1)C=C2C(F)F)N1CCc2ccccc21 returned TGFb inhibitor inactive and HepG2 viability inactive.
`O=c1ccc2nc3ccccc3sc-2c1` gave TGFb inhibitor 20µM, HepG2 viability 25µM, ATXN viability 25µM and ATXN2 expr inh inconclusive.
Screening COCCNC(=O)C1(C)CCCN(CCC(=O)c2ccc(Br)cc2)C1 (stereo not drawn) returned TGFb inhibitor 16µM, HepG2 viability 13µM, ATXN viability inconclusive and ATXN2 expr inh inactive.
`Cc1ccc(-c2nn3c(C)nnc3s2)cc1NC(=O)c1ccc(-c2ccc(Cl)cc2Cl)o1` gave TGFb inhibitor inconclusive, Apoferritin bind inactive, HepG2 viability inactive and ATXN2 expr inh 8.9µM.
`O=C(CN1C(=O)c2ccccc2S1(=O)=O)Nc1ncc(Cl)cc1Cl` gave TGFb inhibitor inactive, HepG2 viability inactive, ATXN viability inactive and ATXN2 expr inh 5µM.
For CC(=O)c1cc2ccccc2s1 the results were ATXN viability inactive and ATXN2 expr inh inactive.
O=S(=O)(c1ccc(Cl)cc1)c1snnc1-c1ccccc1 was read as TGFb inhibitor 14µM, Apoferritin bind inconclusive, HepG2 viability inactive, ATXN viability 25µM and ATXN2 expr inh 20µM.
CCCCCCCCn1c(=O)c(C(=O)OC)c(N)c2ccccc21 was read as TGFb inhibitor 16µM, Apoferritin bind inactive, HepG2 viability inactive, ATXN viability inconclusive and ATXN2 expr inh inactive.
O=C(Cn1c(SCC(=O)Nc2ccc(F)cc2)nc2ccccc21)NCc1ccc(F)cc1 was read as TGFb inhibitor inactive, Apoferritin bind inactive, HepG2 viability inactive, ATXN viability inconclusive and ATXN2 expr inh inactive.

Compound activity: PubChem BioAssay, National Center for Advancing Translational Sciences (NCATS)
